Screens deposited in PubChem BioAssay by Sanford-Burnham Center for Chemical Genomics.
CYP2C19 inhib – blockers of cytochrome P450 2C19 activity – biochemical, luminescence, ADME assay, primary screen; P33261; CYP2C19 Supersomes, luciferin-H EGE luminescence, 30 min; inhibition, % at 5 µM; 21% of 96,000 active; AID 778, 2007;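 active = CYP2C19 inhibition above a set limit at 5 µM in the primary screen, cut at about 50% in these data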
CYP2C9 inh – blockers of cytochrome P450 2C9 activity – biochemical, luminescence, ADME assay, primary screen | P11712 | CYP2C9 Supersomes, luciferin-H conversion | inhibition, % at 5 µM | 20% of 96,000 active | AID 777, 2007;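 active = blocking of liver enzyme CYP2C9 beyond about 50% at 5 µM, limit read from the data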
Target sequence (P11712 whole entry, looked up): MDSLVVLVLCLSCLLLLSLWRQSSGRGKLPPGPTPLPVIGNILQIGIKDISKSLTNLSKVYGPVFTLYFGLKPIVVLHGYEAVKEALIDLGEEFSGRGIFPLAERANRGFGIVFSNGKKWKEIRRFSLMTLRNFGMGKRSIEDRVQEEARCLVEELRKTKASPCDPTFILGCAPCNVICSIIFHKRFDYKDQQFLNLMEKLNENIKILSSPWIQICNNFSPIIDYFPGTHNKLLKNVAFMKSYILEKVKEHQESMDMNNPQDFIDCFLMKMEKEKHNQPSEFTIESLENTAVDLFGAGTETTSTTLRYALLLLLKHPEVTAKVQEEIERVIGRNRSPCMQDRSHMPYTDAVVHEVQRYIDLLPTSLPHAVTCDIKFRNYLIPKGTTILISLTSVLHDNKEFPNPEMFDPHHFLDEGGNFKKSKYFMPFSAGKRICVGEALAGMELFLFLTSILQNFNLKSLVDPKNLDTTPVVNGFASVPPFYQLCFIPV
Pyk2 oligo antag – antagonists of Pyk2 self-association, primary screen, Q293 cells, FERM NanoBiT luminescence, HTS; z-score (the deposit names both 25 µM and 10 µM); Protein-tyrosine kinase 2-beta (Homo sapiens), Q14289; AID 1347419, 2020; 0.83% of 99,000 active; active compounds read low;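 active = Z-score of -3 or lower, scaled per plate to the spread of control and sample wells; inactive = z-score above -3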;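 note: negative z-score means lost luminescence so less FERM oligomerization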
CYP2C9 act – human CYP2C9 activators, primary screen, biochemical, luminescence | recombinant CYP2C9, luciferin-H conversion; active compounds read high; factor 1 = untreated enzyme, 0 = blocked | 1.4% of 96,000 active | activation factor at 5 µM | Cytochrome P450 2C9 (Homo sapiens), P11712;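 active = activation factor of 2 or more for CYP2C9 at a 5 µM dose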
CYP2C19 activ – human CYP2C19 activators, primary screen, biochemical, luminescence; Cytochrome P450 2C19 (Homo sapiens), P33261; recombinant CYP2C19, luciferin-H EGE luminescence; active compounds read high; 0 = fully inhibited enzyme, 1 = untreated enzyme; activation factor at 5 µM; 96,000 tested, under 10 active; AID 1025, 2008;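 active = activation factor of at least 2 at 5 µM in the primary screen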
Hits are given with their value; n = inactive; x = no result shown. This is a sample that favours compounds with a hit; in the whole collection about 28% have one here.

SMILES	CYP2C19 inhib	CYP2C9 inh	Pyk2 oligo antag	CYP2C9 act	CYP2C19 activ
CC1CCCN(S(=O)(=O)c2ccc(S(=O)(=O)NC(C)c3cccs3)cc2)C1 (stereo not drawn)	100.0	74.5	n	n	n
Clc1ccccc1-c1ccc(/C=N/n2cnnc2)o1	62	n	n	n	n
Cc1ccccc1NC(=S)NC(NC(=O)N(C)C)C(Cl)(Cl)Cl (stereo not drawn)	n	n	n	n	n
CCCCN(C)CCNS(=O)(=O)c1ccc2c(c1)n(C)c(=O)c(=O)n2C	n	n	x	n	n
CCN(CC)C(=O)CSc1nnc(CNc2ccc(F)cc2)o1	n	n	n	n	n
CCOC(=O)c1[nH]c2ccc(Br)cc2c1NC(=O)CCN1CCC(C)CC1	58	n	n	n	n
O=C(CCc1nc(-c2ccccc2F)no1)NC1CCN(Cc2ccccc2)CC1	n	n	n	n	n
CCOC(=O)C1CCCN(c2c(NCCCN(CC)c3ccccc3)c(=O)c2=O)C1 (stereo not drawn)	n	n	n	n	n
Cc1cccc(CN2CCC(CNC(=O)CCNC(=O)Cn3ccc4ccccc4c3=O)CC2)c1	n	n	n	n	n
O=C(CSc1nc(-c2ccccc2)cs1)N1CCN(C(=O)c2ccco2)CC1	62	n	n	n	n
Cc1cccc2c(=O)c(C(=O)NCCCN3CCOCC3)c[nH]c12	x	x	n	x	x
CC(Oc1ncnc2ccccc12)C(=O)Nc1cccc(S(=O)(=O)N2CCOCC2)c1 (stereo not drawn)	x	x	n	x	x
CCOc1ccc(CC2S/C(=N/c3ccccn3)NC2=O)cc1 (stereo not drawn)	72.0	n	n	n	n
CC1(C)CC2(CC(c3cccs3)c3cc(Cl)c(O)cc3O2)NC(=S)N1 (stereo not drawn)	n	n	n	n	n
Cc1ccc(C)c(N(CC(=O)NC2CCCC2)C(=O)CCCC(=O)Nc2ccccn2)c1	80.1	83.4	n	n	n
CCOC(=O)Cn1nc(C)n(-c2ccc(C(C)C)cc2)c1=O	n	n	n	n	n
CC(C)n1c(SCc2ccc(Cl)cc2)nc2c1c(=O)[nH]c(=O)n2C	50.3	n	n	n	n
O=c1c2cccc3c2c(nn1-c1ccccc1)-c1ccccc1-3	n	n	n	n	n
CC(C)C(=O)Nc1cccc(S(=O)(=O)c2cccc(NC(=O)C(C)C)c2)c1	x	x	n	x	x
COc1ccccc1CN(Cc1cc2cc(C)cc(C)c2[nH]c1=O)Cc1nnnn1CC1CCCO1 (stereo not drawn)	63	56	n	n	n
Cc1ccccc1OCCNC(=S)Nc1ccccc1	70	n	n	n	n
CN(CC(=O)Nc1ccccc1C(=O)N1CCCC1)S(=O)(=O)c1ccc(Br)cc1	n	n	n	n	n
Clc1ccc(OCc2cc(-c3ccccc3)no2)cc1Cl	n	69.1	n	n	n
CCOC(=O)CSc1nc2sc(C)c(C)c2c(=O)[nH]1	n	n	n	n	n
CCOC(=O)c1cn2nc(-c3ccc(OC)cc3)cc2nc1C1CCN(C(=O)OC(C)(C)C)CC1	n	63.4	n	n	n
SMILES	CYP2C19 inhib	CYP2C9 inh	Pyk2 oligo antag	CYP2C9 act	CYP2C19 activ
C=C(C)CSc1nc(N)c2c(C)c(C)sc2n1	56	n	n	n	n
CC1CC(=O)c2cnc(Nc3cccc(C(F)(F)F)c3)nc2C1 (stereo not drawn)	53	n	n	n	n
OC(CN1CCN(c2ccccc2)CC1)c1c[nH]c2ccccc12 (stereo not drawn)	56.7	n	n	n	n
CC(=C1C(=O)c2ccccc2C1=O)N1CCc2ccccc2C1	81	63	n	n	n
O=C(CC(c1ccco1)C1CCCCC1=O)c1ccco1 (stereo not drawn)	53	55	n	n	n
CC(=O)CCCCn1c(=O)c2c(ncn2C)n(C)c1=O	n	51.2	x	n	n
CC1(C)CC(=O)C=C(NCc2ccccc2)C1	n	n	n	n	n
O=C1CN(C(=O)COC(=O)c2cccc(S(=O)(=O)NCc3ccccc3)c2)c2ccccc2N1	n	68.0	n	n	n
Cc1ccc(OCc2nnc(SCc3nc4ccccc4[nH]3)n2Cc2ccco2)cc1	n	65	n	n	n
COc1ccc2[nH]c(=O)c(CN(Cc3ccc(C)cc3)Cc3nnnn3CC3CCCO3)cc2c1 (stereo not drawn)	60	84	n	n	n
CCOc1ccc(-n2c(C)nnc2SCC(=O)N(CC)CC)cc1	n	n	n	n	n
C=CCn1c(-c2csc(-c3ccc(Cl)cc3)n2)n[nH]c1=S	81	n	n	n	n
Cc1ccc(C(=O)N2CCN(c3cc4c(cc3[N+](=O)[O-])n(C)c(=O)n4C)CC2)cc1	n	n	n	n	n
c1ccc(Cc2nnc(-c3ccccc3)o2)cc1	52.1	n	n	n	n
O=c1c2cnn(-c3ccc(F)cc3)c2ncn1Cc1ccccc1	x	x	n	x	x
CCCc1cc(C(=O)Nc2ccccc2C(=O)OC)no1	n	n	x	2.2	n
O=C(CC1(O)C(=O)Nc2ccc(Br)cc21)c1ccc2c(c1)OCO2 (stereo not drawn)	76	75	n	n	n
Cc1c(Cl)cccc1NC(=O)C1NC(=O)CC1c1ccccc1 (stereo not drawn)	81	n	x	n	n
N/C(=N\OC(=O)Cc1cccs1)c1ccc([N+](=O)[O-])cc1	x	x	n	x	x
COc1ccc(CCNC(=O)c2ccc(CNS(=O)(=O)c3cc(C)ccc3C)cc2)cc1OC	76.0	99.8	n	n	n
CCSc1nnc(NC(=O)CCNS(=O)(=O)c2cc(Br)cnc2N)s1	n	62	n	n	n
COC(=O)C1=C(N)N(c2ccc(F)cc2)C2=C(C(=O)CCC2)C1c1ccc2c(c1)OCO2 (stereo not drawn)	n	n	n	n	n
CCOC(=O)c1ccc(NC(=O)N2CCN(S(C)(=O)=O)CC2)cc1	n	n	n	n	n
Cc1nn(-c2ccc(F)cc2)c(Cl)c1/C=C(\CC(=O)O)c1nc2ccccc2s1	n	n	n	n	n
COc1ccc(CCNC(=O)C(=O)NCc2ccccc2)cc1OC	n	n	n	n	n
SMILES	CYP2C19 inhib	CYP2C9 inh	Pyk2 oligo antag	CYP2C9 act	CYP2C19 activ
C/C(=C\C(=O)O)CC(=O)O	n	n	n	n	n
CCN(CC)CCOC(=O)/C=C/c1ccccc1OC	x	x	n	x	x
Cc1cc(C)nc(NC(=O)CSc2nc3cc(Cl)ccc3s2)n1	n	n	n	2.7	n
Cc1cccc2[nH]c3c(N4CCN(C(=O)c5ccco5)CC4)ncnc3c12	90	n	n	n	n
O=C(Nc1ccc(Cl)cc1)N1CCSCC1	60.5	n	n	n	n
CCOC(=O)C1CCN(Cc2ccc(O)c(OC)c2)CC1	n	n	n	n	n
Cc1ccc(Oc2nn[nH]n2)cc1	n	70	n	n	n
COC(=O)c1c(NC(=O)c2ccnn2C)sc(C)c1C	x	x	n	x	x
CC1CCCCN1C(=O)c1ccc(C(=O)N2CCCCC2C)cc1 (stereo not drawn)	n	n	n	n	n
CCNC(=O)c1nc[nH]c1C(=O)NCC	n	n	n	n	n
